Measurements as given in PubChem BioAssay AID540317 (National Center for Advancing Translational Sciences (NCATS), 2011).
The whole screen tested about 390,000 compounds, of which about 2,200 (0.56%) were called active. A call without a number means that no potency is given here. Another 3% or so got no clear call; they are omitted. The sample holds actives, similar compounds and a random draw of the others, so the mix is not that of the screen. Calls come from the whole dose curve; as a rule, active = well fitted inhibition curve with a large enough effect; inconclusive = small, poorly fitted or top-dose-only effect; inactive = no such curve, though single readings can be large or run the other way.

These compounds were tested against Chromobox protein homolog 1 (Homo sapiens) (UniProt P83916) (assay: HTS for Inhibitors of HP1-beta Chromodomain Interactions with Methylated Histone Tails). Conditions: AlphaScreen HP1-beta / biotin-H3K9me3 peptide binding; series mostly up to 114 µM.
Chain of Chromobox protein homolog 1 (Homo sapiens) (P83916 whole entry, looked up): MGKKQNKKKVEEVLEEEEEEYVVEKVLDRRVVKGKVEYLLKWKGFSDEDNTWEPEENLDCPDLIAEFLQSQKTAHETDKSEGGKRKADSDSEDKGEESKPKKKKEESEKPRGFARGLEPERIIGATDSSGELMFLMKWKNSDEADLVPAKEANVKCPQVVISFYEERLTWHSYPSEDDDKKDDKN
Source text: As our understanding of epigenetics expands, it is becoming clear that players in this field are potential targets for drug development. This area of epigenetic therapy has established applications for the treatment of cancer and neurological diseases. We have been involved in this field for a number of years and have performed high-throughput screens to identify the first small molecule inhibitors of protein methyltransferases. These methyltransferases target multiple substrates, and thus regulate many arms of an epigenetic pathway. The methylation of different substrates often generates docking sites for effector proteins that harbor binding domains (chromo, tudor, PHD, MBT and ANK repeats). It has been proposed that the binding sites generated for different proteins by these post-translational modifcations mediate downstream effects on chromatin. Consistent with this theory, di- and tri-methylation of histone H3K9 facilitates the binding of heterochromatin protein HP1. The HP1 protein harbors a chromodomain that is responsible for the methyl-dependent interaction between HP1 and lysine 9 of histone H3. HP1 was first described in flies as a heterochromatin associated protein that can regulate gene silencing. It harbors a chromodomain that binds H3K9me3. In addition, it harbors a chromoshadow domain that interacts with a large number of proteins that are involved in heterochromatin formation and gene repression. There are three highly related HP1 isoforms. All three variants are associated with pericentric heterochromatin and it is not clear whether they have specific or redundant functions. MPP8 is also involved in the repression of gene in euchromatic regions (unpublished data) and like HP1 its chromodomain binds H3K9me3. MPP8 harbors an ankyrin repeat region that is likely involved in binding and recruiting interacting proteins with transcriptional repressive function, much like the chromoshadow domain of HP1 does. We hypothesize that by inhibiting specific protein-protein interactions we will be able to develop compounds that block a single arm of an epigenetic pathway. The specificity attained by blocking a single protein-protein interaction will be far greater than that attained by blocking the enzyme that regulates one of many interactions. Low-affinity protein-protein interactions (Kd in the single- to double-digit micromolar range) such as those discussed here have been very difficult to assay by traditional techniques such as fluorescence polarization or fluorescence resonance energy transfer. We have developed a sensitive chemiluminescence-based assay (Quinn, et al. 2009), which serves as the starting point for this project. The following is a validation assay to identify lead compounds that can block methyl-dependent protein-protein interactions (specifically HP1-beta), which can be used as probes to analyze these methyl-driven interactions and perhaps even developed into targeted epigenetic therapies. NIH Chemical Genomics Center [NCGC] NIH Molecular Libraries Probe Centers Network [MLPCN] MLPCN Grant: DA031087 Assay Submitter (PI): Mark Bedford, University of Texas, Medical Anderson Cancer Center, TX
To each well, 2 uL of HP1-beta protein (final 50 nM) and 1 uL biotinylated histone peptide trimethylated at Lys9 [b-H3(1-18)K9me3] (final 50 nM) was added in 1x PBS buffer, pH 7.4, containing 0.01% Tween-20 using a nanoliter dispenser. Formation of a protein-peptide complex proceeded at room temperature for 30 min. A Kalypsys pin-tool was employed to transfer 23 nL of library compound solution in DMSO to each well. Aurintricarboxylic acid (ATA) was used as an intraplate control with a 12-point titration in duplicate. Following a 30 min incubation of the protein-peptide complex with compounds at room temperature, a mixture of 40 ug/mL each streptavidin-coated donor and nickel chelate acceptor AlphaScreen beads (final 10 ug/mL) was added in a 1 uL dispense for a final volume of 4 uL. […]
Note: nearly all actives have a fitted effect of over 70% in size.
Potency is the fitted concentration of half-maximal effect.

Structure (SMILES) | Potency
COc1ccc(Cl)cc1NC(=O)CSc1nc(-c2cccs2)cc(C(F)(F)F)n1 | inactive
O=S(=O)(c1ccccc1)c1nc(-c2ccc(Cl)cc2Cl)oc1N1CCCCC1 | inactive
CCCCSc1ncnc2c1sc1nc(N3CCOCC3)c3c(c12)CCCC3 | inactive
O=C(NCC1CC1)C1(C(F)(F)F)C/C(=C\CCO)CCCO1 (stereo unspecified) | inactive
CC1CCN(C(=S)c2ccc(-c3ccc(Cl)cc3Cl)o2)CC1 | 22.4 µM (active)
O=C(Nc1cc2c3c(c1)C1CCCC1CN3CC1CCCC21)c1ccc([N+](=O)[O-])cc1 (stereo unspecified) | 11.2 µM (active)
CCOCCCNC(=O)c1ccc2nc(CCc3ccccc3)oc2c1 | inactive
COc1ccc(/C=C2/C(=O)N(c3ccccc3)N=C2C)c(OC)c1 | 12.6 µM (active)
Cc1c(S(=O)(=O)NCc2ccccc2)c(=O)n(C)c(=O)n1C | inactive
CCN1CCN(c2cc(C)c3cc(NC(=O)c4cc(Cl)ccc4OC)ccc3n2)CC1 | inactive
COC(=O)c1scc(-c2ccc(C)cc2)c1S(=O)(=O)Nc1cc(Cl)c(OC)cc1OC | inactive
Oc1ccc2ccccc2c1N=Nc1nccs1 | 6.31 µM (active)
COc1ccccc1-c1nnc(C2CCN(C(=O)c3ccc(Cl)cc3)CC2)o1 | inactive
Cc1sc(NC(=O)C2C3CCC(O3)C2C(=O)O)c(C(=O)OC(C)C)c1-c1ccc(Cl)cc1 (stereo unspecified) | 4.47 µM (active)
CCn1c2ccccc2c2nnc(N3CCN(c4cc(C)ccc4C)CC3)nc21 | inactive
CCC(=O)N1CCc2cc(S(=O)(=O)NC(CC(C)C)C(=O)NCCc3cccc(C)c3)ccc21 (stereo unspecified) | inactive
Oc1c(Br)cc(/C=N/NC(=S)NCC2CCCO2)cc1Br (stereo unspecified) | inactive
COc1ccc(-c2ccc(C3C4C=CCCC4(C)C(=O)N3Cc3ccccc3)c(F)c2)cc1OC (stereo unspecified) | inactive
COc1ccc(-c2ccc(OC)c(C3C4C=CCC(C)C4C(=O)N3Cc3ccccc3)c2)cc1C (stereo unspecified) | inactive
CCC(C)N1C(=O)S/C(=C/c2ccc(Sc3nc4ccccc4[nH]3)o2)C1=O (stereo unspecified) | inactive
COC(=O)CCc1ccccc1S(=O)(=O)N(CCC(=O)OC)Cc1ccccc1 | inactive
Nc1ccc2nc3c(=O)[nH]c(=S)[nH]c3nc2c1 | 2 µM (active)
CCCC1CCC(=NNC(=S)NCCc2ccccc2)CC1 (stereo unspecified) | 44.7 µM (active)
CN1CCN(C(CNC(=O)c2ccccc2F)c2ccc3c(c2)OCO3)CC1 (stereo unspecified) | inactive

Structure (SMILES) | Potency
O=C(NC1=CC(=O)c2ccccc2C1=O)c1ccccc1 | 22.4 µM (active)
Cc1cc(C=O)c(C)n1-c1ccc(NC2CCCCC2)c([N+](=O)[O-])c1 | 25.1 µM (active)
O=C(NCCc1ccccc1)c1cnc2sc(N3CCCC3)nn2c1=O | inactive
Cc1cc(NC(=O)CSc2ncc(C(=O)Nc3ccc(Cl)cc3)c(=O)n2C)no1 | inactive
COc1cc(/C=N\Nc2nc(-c3cccs3)c(NC(C)=O)s2)ccc1O | 22.4 µM (active)
Cc1ccc(NC(=O)C(Cc2ccccc2)NS(=O)(=O)c2ccc3c(c2)oc(=O)n3C)cc1C (stereo unspecified) | inactive
CCOc1ccc(S(=O)(=O)N2CCN(C(=S)NCC3CCCO3)CC2)cc1 (stereo unspecified) | inactive
Cc1ccc(NC(=O)C(=O)NCC(c2cccnc2)N2CCOCC2)cc1 (stereo unspecified) | inactive
O=C1/C(=C/c2ccc3c(c2)OCO3)CCC/C1=C\c1ccc2c(c1)OCO2 | 28.2 µM (active)
CC1(C)CCc2cc(S(=O)(=O)N3CCN(c4nc(-c5cccs5)nc5ccccc45)CC3)ccc2O1 | inactive
COc1ccc(CCNS(=O)(=O)c2cc(-c3cc(C)no3)ccc2C)cc1OC | inactive
Cc1ccc(CNS(=O)(=O)c2ccc(-c3cc(C(F)(F)F)on3)s2)cc1 | inactive
O=C(NCc1ccccn1)[C@]1(C(F)(F)F)C[C@H](CCc2ccccc2)CCCO1 | inactive
CC(C)(C)C(=O)OCc1nc(-c2ccc(O)c(O)c2)cs1 | 70.8 µM (active)
CCc1ccccc1N1C(=O)CN(S(=O)(=O)CC)CC1(C)C(=O)NC1CCCCC1 (stereo unspecified) | inactive
CCOC(=O)c1cc2c(=O)n3ccccc3nc2n(CC2CCCO2)c1=NC(=O)c1ccccc1F (stereo unspecified) | inactive
CCC(=O)N1CCc2cc(S(=O)(=O)NC(C(=O)Nc3ccc(C(C)=O)cc3)C(C)C)ccc21 (stereo unspecified) | inactive
O=[N+]([O-])c1ccc(N/N=C2/CCCCC2c2ccccn2)c([N+](=O)[O-])c1 (stereo unspecified) | 35.5 µM (active)
COc1ccc(C2=NC3(CCCCC3)N(CC(=O)Nc3ccc(C(C)C)cc3)C2=O)cc1 | inactive
O=C(CSc1nc2ccccc2nc1Cc1ccccc1)N1CCCCC1 | inactive
CCOC(=O)c1c(NC(=O)c2cc(-c3ccc(Cl)cc3)on2)sc2c1CCCC2 | inactive
CCN1CCN(c2ccc([N+](=O)[O-])cc2C(=O)c2ccc(Cl)cc2)CC1 | inactive
COc1ccc(CN(Cc2ccccc2)C(=O)c2ccc(O)cc2)cc1COc1ccc(NC(C)=O)cc1 | inactive
O=C1CC(c2ccccc2)CC2=C1C(c1ccco1)n1nc(C(F)(F)F)nc1N2 (stereo unspecified) | inactive

Structure (SMILES) | Potency
COc1ccc(C2CC(=O)N(Cc3ccccc3C)c3c2c(C)nn3-c2nc(C)cc(C)n2)c(OC)c1 (stereo unspecified) | inactive
CCn1c(SCC(=O)NC2CC2)nnc1-c1ccncc1 | inactive
COc1cccc(CNC(=O)Cn2c(=O)c3cccn3c3ccc(F)cc32)c1OC | inactive
CCC(=O)Nc1cccc(C(=O)OCc2cc(=O)n3nc(CC)sc3n2)c1 | inactive
Cc1ccccc1C(=O)N(Cc1ccc(N(C)C)cc1)CC1CCCO1 (stereo unspecified) | inactive
CN(C)c1ccc(CSc2ccccc2)cc1 | 39.8 µM (active)
COc1cc(/C=C/C(=O)O)cc(S(=O)(=O)Nc2ccccc2C(=O)NCCc2ccccc2)c1OC | inactive
COC(=O)C(CC(C)C)NS(=O)(=O)c1cc(Br)ccc1Br (stereo unspecified) | inactive
O=C(NCc1ccccc1)c1cc(-c2cccc(Cl)c2)on1 | inactive
Cc1ccc(-c2onc(C)c2C)cc1S(=O)(=O)Nc1ccccn1 | inactive
COc1ccc(N2CCN(Cc3ccc(Br)s3)CC2)cc1 | 17.8 µM (active)
Cc1sc2nc(CC(N)=O)[nH]c(=O)c2c1-c1ccccc1 | inactive
Cc1ccc(CN2COc3cc(C)c4c(oc(=O)c5ccccc54)c3C2)cc1 | inactive
O=C(c1cccc(Br)c1)N1CCN(Cc2cc(=O)n3nc(-c4ccccc4)sc3n2)CC1 | inactive
Cc1nc2c(c(C)nn2-c2ccccc2)c(C)c1CCC(=O)NCCc1ccc(Cl)cc1 | inactive
Cc1ccc(C)c(N2C(=O)N(Cc3c(F)cccc3Cl)c3ccccc3S2(=O)=O)c1 | inactive
Cc1cc(NS(=O)(=O)c2ccc(NC(=O)c3ccccc3C)cc2)nc(C)n1 | inactive
C=CCn1c(CCc2ccc(OC(C)C)cc2)n[nH]c1=S | inactive
CN(C)C(=O)CSc1n[nH]c(-c2ccco2)n1 | inactive
COc1ccc(S(=O)(=O)NCC(c2ccc(C)cc2)N2CCN(C)CC2)cc1OC (stereo unspecified) | inactive
Cc1ccc(Cc2nc3ccccc3nc2SCC(=O)Nc2cccc(C(F)(F)F)c2)cc1 | inactive
Cc1ccc(C)c(Nc2nnc(-c3ccc(C)c(S(=O)(=O)N4CCCCC4)c3)c3ccccc23)c1 | inactive
CCCCC(=O)OC1=CN(Cc2ccccc2)S(=O)(=O)c2ccccc21 | inactive
O=C(CN1CCCCCC1)Nc1ccc(Br)cc1[N+](=O)[O-] | 50.1 µM (active)

Structure (SMILES) | Potency
COc1ccc(/C=C/c2noc(-c3ccccc3O)n2)cc1OC | inactive
O=C(NCc1ccccc1)c1cccc(NC(=O)N2CCSc3ncccc32)c1 | inactive
COc1ccc(N2CCN(C(=O)c3cccs3)CC2)cc1 | inactive
Cc1nnc(N2CCCC(C(=O)NCCN(C)C)C2)c2nn(-c3ccccc3)c(C)c12 (stereo unspecified) | inactive
CCOc1ccc(CNC(=O)CCc2c(C)nn(-c3ccc(N4CCCCC4)nn3)c2C)cc1 | inactive
C=CC1=C(C(=O)O)N2C(=O)[C@@H](NC(=O)/C(=N/OCC(=O)O)c3csc(N)n3)[C@H]2SC1 | 14.1 µM (active)
COc1ccc(C(=O)CSc2c(C(C)C)cnc3c2c(=O)n(C)c(=O)n3C)cc1 | inactive
COc1ccc(CCNC(=O)c2ccc(-n3c(C)cc4c3CCCC4)cc2)cc1OC | inactive
O=C(C1CCC1)N1CCN(S(=O)(=O)c2ccc([N+](=O)[O-])cc2)CC1 | inactive
Cc1c(NC(=O)c2cc(=O)c3ccccc3o2)c(=O)n(-c2ccccc2)n1C | inactive
COc1ccc(NC(=O)c2sc3nc[nH]c(=O)c3c2C)cc1 | inactive
COCCCn1c(SCC(=O)Nc2ccccc2)nnc1-c1ccncc1 | inactive
COc1ccc(OCc2n[nH]c(=S)n2N)cc1 | 10 µM (active)
Cc1ccc(NC2=NC(c3ccccc3)n3c(nc(C)cc3=O)N2)cc1 (stereo unspecified) | inactive
Cc1cccc(N2CCN(C(=O)c3ccccc3NC(=O)C3CCCCC3C(=O)O)CC2)c1 (stereo unspecified) | inactive
CC(C)OP(=O)(OC(C)C)C(Nc1ccccc1)c1cccc([N+](=O)[O-])c1 (stereo unspecified) | inactive
C=C1CCN(Cc2ccc(OC)cc2)S(=O)(=O)c2ccccc21 | inactive
COCCCn1c(SCC(=O)NC2CCCC2)nnc1-c1ccccc1 | inactive
Cc1ccc(CSCC2Nc3ccc(C(=O)N4CCN(c5ccc(F)cc5)CC4)cc3NC2=O)cc1 (stereo unspecified) | 20 µM (active)
CCOC(=O)N1CCc2c(sc3c2c(=O)n(-c2ccc(CC)cc2)c(=O)n3C)C1 | inactive
C=C1CCN(C(CC(C)C)C(=O)NCc2cc(OC)c(OC)c(OC)c2)S(=O)(=O)c2ccccc21 (stereo unspecified) | inactive
CN1/C(=c2/s/c(=C3/C(=O)N(c4ccccc4)NC3=Nc3ccccc3)n(C)c2=O)C(C)(C)c2ccccc21 | 28.2 µM (active)
COc1ccc(Cc2nnc(SCC(=O)c3cccc([N+](=O)[O-])c3)n2C)cc1 | inactive
COc1cccc(CNC(=O)c2ccc3c(c2)sc2nc(-c4cccc(OC)c4)cn23)c1 | inactive
